Test results taken from PubChem BioAssay (NCI).
About 79,000 compounds went through this panel and 15% of them were active in at least one assay; those are over-represented in the sample as a whole. Unmarked numbers belong to inactive results. Active and inactive are the calls of the source. Rule as the data show it: active = growth inhibition above about 70%; inactive = the rest. Where a SMILES comes first, the peptide text is derived from it. [ ]: non-standard residue; d: D form. ξ: configuration not given here. ξD = NC(CC(=O)O)C(=O)O

Assay: NCI Yeast Anticancer Drug Screen. Data for the mlh1 rad18 strain (AID 175)
Settings: S. cerevisiae mlh1 rad18 strain growth inhibition; at 50.0 µM; active compounds read high
Procedure, shortened: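 Yeast w/ defined DNA-repair lesions; compound exposure; growth vs vehicle controls → % inhibition.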
With `COC(=O)c1nc(=S)[nH]c(C(=O)OC)c1C(=O)c1ccc(Cl)c(Cl)c1` the growth inhibition was 99.2% (active). For `NC(=Nc1nc(-c2ccccn2)cc2ccccc12)c1ccccn1`, the growth inhibition was 72.2% (active). In the case of `Cc1nc(Sc2nc3ccc([N+](=O)[O-])cc3s2)sc1C`, the growth inhibition is reported as 93.6% (active). Work on `NC(=S)Nc1ccc2c(c1)Cc1ccccc1-2` yielded a growth inhibition of 60.4%. With `CN(C)CCN(C)CC(C)(C)C(=O)/C=C/c1ccc(Cl)c(Cl)c1` the growth inhibition was 70.5% (active). For `CCCCCCCCCCCCCCCc1ccc(C(=O)C[n+]2ccccc2)cc1`, the growth inhibition was 83% (active). For `O=C(CCl)N(c1ccccc1)c1ccccc1`, the growth inhibition was 92.8% (active). In the case of `CCOC(=O)C1=C(C(=O)c2ccccc2)C(c2cccc([N+](=O)[O-])c2)C(C(=O)c2ccccc2)=C(C(=O)OCC)N1`, the growth inhibition is reported as 67.7%. For `CCN1CCCC(Nc2cc(C)nc(/N=C(/N)Nc3ccc(Cl)c(Cl)c3)n2)C1` (centres undefined), the growth inhibition was 83.2% (active). In the case of `CCc1cnc2ccccc2c1/C=C/c1ccc(N(C)C)cc1`, the growth inhibition is reported as 94.7% (active). In the case of `O=[N+]([O-])c1ccc2c(c1)Cc1ccccc1-2`, the growth inhibition is reported as 67.2%. With `Fc1ccc(NCCS)cc1` the growth inhibition was 84.3% (active). `CCCCC(C=O)(C=C=C(C)C)CC` (centres undefined) gave a growth inhibition of 16.9%. For `CN(C)c1ccc(/C=C/c2cc[n+](C)c(/C=C/c3ccc(N(C)C)cc3)c2)cc1`, the growth inhibition was 91% (active). For `COc1cc([C@@H]2c3cc4c(cc3[C@H](OC3OC5COC(c6ccccc6)OC5C(O)C3O)[C@H]3COC(=O)[C@H]23)OCO4)cc(OC)c1OC` (some centres undefined), the growth inhibition was 81% (active). With `OC(c1cc(-c2ccc(Cl)cc2)nc2c(Cl)cccc12)C1CCCCN1` (centres undefined) the growth inhibition was 99.5% (active). `CSc1nc(C)c(C(=O)CCN2CCN(c3ccccn3)CC2)s1` gave a growth inhibition of 58.6%. In the case of `Cc1cc(C(=O)c2ccc(Cl)cc2)ccc1O`, the growth inhibition is reported as 70.5% (active). With `O=C(c1ccccc1)C(Br)C(Br)c1ccccc1` (centres undefined) the growth inhibition was 97.2% (active). In the case of `CCCCCCN(CCCCCC)CCCNc1nccc2ccccc12`, the growth inhibition is reported as 77% (active). In the case of `CCCCCCCCCCCC[S+](C)CC(=O)[O-]` (centres undefined), the growth inhibition is reported as 72.8% (active). For `COC(=O)C(=[N+]=[N-])C(=O)c1ccc([N+](=O)[O-])o1`, the growth inhibition was 98.7% (active). For `Cc1c(O)ccc(SC#N)c1C`, the growth inhibition was 88.5% (active). For `Oc1c(Cl)cc(Cl)cc1C(c1cc(Cl)cc(Cl)c1O)C(Cl)(Cl)Cl`, the growth inhibition was 99.2% (active). In the case of `CCCCCCCCCCCCNCCCc1ccccc1`, the growth inhibition is reported as 98.5% (active). For `Nc1ccc(C(=O)/C=C/c2ccccc2)cc1`, the growth inhibition was 96.3% (active). `NCC(=O)NC(CC(=O)O)C(=O)O` (centres undefined) (H-Gly-[ξD]-OH) showed a growth inhibition of 32.2%. In the case of `CN(C)c1ccc(C(=C2C=CC(=[N+](C)C)C=C2)c2ccc(N(C)C)cc2)cc1`, the growth inhibition is reported as 91.2% (active). For `O=C1c2ccccc2Cc2cccc(Cl)c21`, the growth inhibition was 33%. For `O=C/C=C/c1ccc([N+](=O)[O-])cc1`, the growth inhibition was 90.5% (active). In the case of `O=C1c2ccccc2C(=O)c2c(O)c(Cl)cc(O)c21`, the growth inhibition is reported as 78% (active). For `CN1CSC(=S)N(Cc2ccccc2)C1`, the growth inhibition was 75.3% (active). For `CC(O)C(O)C(O)C(O)C(O)C(=O)NNc1ccccc1` (centres undefined), the growth inhibition was 83.2% (active). With `Cn1c(COC(=O)NC2CCCCC2)c(COC(=O)NC2CCCCC2)c2ccc3cc(Cl)c(Cl)cc3c21` the growth inhibition was 21.8%. `NC(=S)N/N=C\c1nccc2c(N)cccc12` showed a growth inhibition of 67.5%. With `Oc1cc(Cl)ccc1Cc1ccc(Cl)cc1O` the growth inhibition was 99.7% (active). For `CCCCCCCCCCCC(=O)OC(C)C(=O)NCCCC` (centres undefined), the growth inhibition was 75.2% (active). For `CCC(=O)c1cc([N+](=O)[O-])c(Br)s1`, the growth inhibition was 99.5% (active). In the case of `OC(Cc1cc(CC(O)(C(F)(F)F)C(F)(F)F)nc(CC(O)(C(F)(F)F)C(F)(F)F)c1)(C(F)(F)F)C(F)(F)F`, the growth inhibition is reported as 99.5% (active).
